# In the library only some 3.9% were active in any assay of this set; here they are far more common.
# HGIII-sPLA2 inh – Blocks human group III sPLA2 activity. QFRET BODIPY PC-A2 liposome hydrolysis, fluorescence. inhibition, % at 12.2 µM. 0.56% of 370,000 active. Q9NZ20;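 active means inhibition above mean plus 3 SD of compounds lying within the high and low control bounds, cut at about 19% in these data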;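 further: 0% = median of test compound wells and 100% = no enzyme DMSO wells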
# Target sequence (Q9NZ20 whole entry, looked up): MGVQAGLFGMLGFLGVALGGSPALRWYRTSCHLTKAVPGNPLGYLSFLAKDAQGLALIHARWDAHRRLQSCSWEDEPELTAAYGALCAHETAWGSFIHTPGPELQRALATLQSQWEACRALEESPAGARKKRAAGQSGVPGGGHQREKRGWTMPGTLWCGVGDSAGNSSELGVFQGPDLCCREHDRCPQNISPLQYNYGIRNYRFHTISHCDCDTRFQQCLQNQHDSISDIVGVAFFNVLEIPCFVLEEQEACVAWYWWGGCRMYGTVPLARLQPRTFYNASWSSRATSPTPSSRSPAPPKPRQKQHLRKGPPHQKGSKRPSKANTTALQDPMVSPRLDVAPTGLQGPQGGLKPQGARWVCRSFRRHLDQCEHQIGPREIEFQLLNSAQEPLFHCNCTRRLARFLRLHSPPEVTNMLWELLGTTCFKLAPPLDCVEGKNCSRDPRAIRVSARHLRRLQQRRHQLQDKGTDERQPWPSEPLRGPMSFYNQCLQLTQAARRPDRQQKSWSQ
# PLCb3 inh – inhibitors of human phospholipase C beta3; Q01970; Purified PLC-beta3, fluorogenic substrate, fluorescence; inhibition, % at 12.2 µM; 0.18% of 370,000 active; AID 720704; in the data active means inhibition above about 11%;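 further: 0% = median of compound wells on plate and 100% = full blocker control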
# HIF act – HIF pathway transcriptional activation. activation, % at 7.5 µM (by protocol). U2OS HRE-luciferase reporter, luminescence; normalized: DMSO 0%, desferrioxamine 100%. 0.32% of 300,000 active;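 active means mean activation of at least 10% of the iron chelator positive control signal, with at least half of replicates also reaching 10%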
# Yeast superoxide – yeast age-related superoxide inhibition as caloric restriction mimetic. superoxide response (% of plate mean), % at 10 µM. AID 2690. 0.18% of 330,000 active. S. cerevisiae aged cells, superoxide DHE fluorescence; hits give low values;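 active means superoxide response under a set limit, about three screen SD below normal, cut at about 65% in these data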;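 further: yeast aged for seven days with compound at 30 °C before DHE staining; 100% = average MFI of all compound-treated wells on the plate with controls excluded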
# PLCg1 inh – blocks human PLC-gamma1 enzyme activity. 0.84% of 370,000 active. inhibition, % at 12.2 µM. purified PLC-gamma1, fluorogenic substrate, fluorescence
# AHR act – activates the human aryl hydrocarbon receptor; AHR-responsive luciferase reporter cells, luminescence; activation, % at 5 µM; P35869; 2.5% of 320,000 active; in the data active means activation above about 47%;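 further: 0% = vehicle wells and 100% = reference agonist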
# AHR act cf – human AHR activation, confirmation; 87% of 2,300 active; activation, % at 9 µM; shares compounds with AHR act; human cells, AHR-responsive luciferase reporter, luminescence; in the data active means activation above about 49%;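 further: HepG2 hepatoma cells carrying a DRE-driven firefly luciferase reporter; 0% = vehicle wells and 100% = reference agonist wells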
# PXR act counter – counter-screen for AHR activators: human PXR activators; shares compounds with AHR act; cell-based PXR reporter, luciferase luminescence; activation, % at 11.6 µM; 88% of 2,300 active; AID 434939; in the data active means activation above about 11%;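 further: human hepatoma DPX-2 cells expressing full-length human PXR; 0% = DMSO and 100% = reference agonist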
# PLCgamma1 ctr – inhibits human PLC-gamma1 in PLC-beta3 counter-screen | inhibition, % at 12.3 µM | AID 743258 | purified PLC-gamma1, fluorogenic substrate, fluorescence | 3.1% of 3,300 active | shares compounds with PLCg1 inh
# PLCbeta3 conf – confirmation of human PLC-beta3 inhibitors. shares compounds with PLCg1 inh. purified PLC-beta3, fluorogenic substrate fluorescence. inhibition, % at 12.3 µM. 1% of 3,300 active. AID 743261; in the data active means inhibition above about 11%
# * = called active by the depositor; i = inactive; . = no result given. Unless noted, no stated cut-off is given here; in the data, active means inhibition above about 9.5%; inactive means the rest.
SMILES,HGIII-sPLA2 inh,PLCb3 inh,HIF act,Yeast superoxide,PLCg1 inh,AHR act,PLCgamma1 ctr,PLCbeta3 conf,others
COc1ccc(CCNCc2c(OC)ccc3ccccc23)cc1,-16,4,0,102,9.6*,4,37*,2,
O=P(O)(O)C12CC3CC(CC(C3)C1)C2,-2,9,0,111,13*,1,-4,-1,
COC(=O)C1=C(c2ccc(S(C)(=O)=O)cc2)C[C@@H]2CC[C@H]1N2C,-3,1,.,107,-2,0,.,.,
N#CC1c2ccccc2-n2nncc2CN1S(=O)(=O)c1ccccc1 (configuration not stated),11,4,.,.,11*,.,-7,-5,
Cc1ccc2cc(C=C(C#N)C#N)c(Cl)nc2c1,-16,-353,0,115,-323,88*,.,.,AHR act cf=31;PXR act counter=21*
Cc1ccc2nc3c(cc2c1)CC1(C(=O)N(C)C(=O)N(C)C1=O)C1CCCCN31 (configuration not stated),-5,-32,3,107,-27,85*,.,.,AHR act cf=78*;PXR act counter=72*
CSCCC(c1nnnn1C1CCCC1)N1CCC(n2c(=O)[nH]c3ccccc32)CC1 (configuration not stated),-8,-1,.,.,10*,.,-2,3,
CCc1ccc(-c2nn(Cc3ccccc3)cc2C=O)cc1,-5,-1,2,81,-2,10,.,.,
CCN(CC)CCCN=Cc1c(O)n(CCc2ccc(OC)c(OC)c2)c(=O)[nH]c1=O,4,0,0,102,18*,-2,-2,0,
CC(C)[C@]12CC(=O)[C@H](C)[C@H]1C2,-5,2,.,78,3,-1,.,.,
Cc1ccc(C(O)(C(=O)OC(C)C)C(O)c2ccc(F)cc2)cc1 (configuration not stated),6,4,.,.,4,.,.,.,
O=C(NC12CC3CC(CC(C3)C1)C2)OC1CN2CCC1CC2 (configuration not stated),-6,-4,0,93,-2,-2,.,.,
O=C(c1cccc(C(F)(F)F)c1)C1CCCN(Cc2ncc[nH]2)C1 (configuration not stated),0,-7,0,107,-2,1,.,.,
COCCCNC(=O)c1c(N)n(Cc2ccco2)c2nc3ccccc3nc12,-15,i,0,97,i,21,.,.,
COc1ccc(CCNCc2ccccc2)cc1,13,-3,-21,93,5,1,.,.,
NC(=O)OCCCc1ccccc1,11,0,0,109,11*,-3,-7,-2,
CN1CCN(Cc2ccccc2Sc2ccccc2)CC1,-11,-2,-1,108,0,-2,.,.,
Cc1ccc(S(=O)(=O)N2Cc3cc(-c4cccc(F)c4)ccc3-n3nncc3C2)cc1,4,0,.,.,0,.,.,.,
O=P(/C(=N/O)N1CCCCC1)(N1CCOCC1)N1CCOCC1,-1,4,1,94,9.6*,1,8,2,
COC(=O)C1=C(c2ccc(OC(F)(F)F)cc2)C[C@@H]2CC[C@H]1N2C(=O)NCc1ccco1,1,-5,.,.,-3,.,.,.,
CCn1ccnc1CN1CCCC(C(=O)c2cccc(C(F)(F)F)c2)C1 (configuration not stated),5,5,0,79,11*,4,-5,-2,
NP(=O)(OCCCc1ccccc1)Oc1ccccc1 (configuration not stated),4,7,0,95,6,-1,.,.,
C=Cn1ccnc1P(=S)(c1nccn1C=C)c1nccn1C=C,-1,2,0,111,3,3,.,.,
O=P(OCCCl)(OCCCl)OCCCl,0,-1,.,.,-1,.,.,.,
CN(C=O)CP(=O)(O)CN(C)C=O,17,13*,0,106,13*,0,-1,-1,
SMILES,HGIII-sPLA2 inh,PLCb3 inh,HIF act,Yeast superoxide,PLCg1 inh,AHR act,PLCgamma1 ctr,PLCbeta3 conf,others
CC(C)(C)c1o[nH]c(=O)c1CC(N)C(=O)O (configuration not stated),-5,0,.,96,1,1,.,.,
COc1ccc(-c2cc(C(F)(F)F)n3nc(C(=O)N4CCC5(CC4)OCCO5)cc3n2)cc1OC,14,-33,-1,94,-28,1,.,.,
CNC(=O)Oc1ccc(-c2cn3cc(C)ccc3n2)cc1,7,-262,-2,104,-223,-7,.,.,
O=P(Oc1ccccc1)(Oc1ccccc1)N1CCN(c2ccc(F)cc2)CC1,-6,-6,0,101,0,-1,.,.,
CC1CCC/C=C/C2CC(O)CC2C(O)/C=C/C(=O)O1 (configuration not stated),9,7,-3,107,15*,-3,-8,-2,
COC(=O)C1=C(c2ccc(-c3ccccc3)c(F)c2)C[C@@H]2CC[C@H]1N2C(=O)NCCOc1ccccc1,-12,2,.,85,10*,1,-1,0,
C=Cn1ccnc1P(=S)(c1ccn(C)c1)c1nccn1C=C,6,5,0,105,14*,-1,-8,-5,
Cc1c(CCN)ccc2c1[nH]c1ccccc12,13,-8,-30,65*,1,92*,.,.,AHR act cf=29;PXR act counter=13*
CNC(=O)Oc1cccc(-c2cn3cc(Cl)ccc3n2)c1,-36,-3,-5,94,-4,96*,.,.,AHR act cf=33;PXR act counter=13*
COC(=O)C1=C(c2cccc(OCc3ccccc3)c2)C[C@@H]2CC[C@H]1N2C(=O)NCCOc1ccccc1,-14,3,.,92,10*,0,0,5,
COCCNC(=O)N1[C@H]2CC[C@@H]1C(C(=O)OC)=C(c1ccc(-c3ccccc3)c(F)c1)C2,-5,0,.,105,-1,0,.,.,
Cc1ccc2nc3c(cc2c1)CC1(C(=O)N(C)C(=O)N(C)C1=O)C1COCCN31 (configuration not stated),2,-41,0,109,-32,38,.,.,
CN1CCN(CCOC2c3ccccc3CSc3ccc(Cl)cc32)CC1 (configuration not stated),-27,2,-1,101,12*,0,3,3,
COCCOC(=O)c1c(N)n(Cc2ccco2)c2nc3ccccc3nc12,-10,i,0,102,i,82*,.,.,AHR act cf=36;PXR act counter=91*
COC(=O)C1=C(c2cccc(OCc3ccccc3)c2)C[C@@H]2CC[C@H]1N2C(=O)NCCOc1ccccc1Cl,-20,3,.,86,5,1,.,.,
CCOC(=O)c1c(C)n(CCOC)c2ccc(O)cc12,3,-16,-1,107,3,92*,.,.,AHR act cf=80*;PXR act counter=19*
